Assay results as given in PubChem BioAssay (EPA / NIEHS).
Active and inactive are the calls of the source. The calls were made as follows: active = hit-call score of the fitted dose curve at least 0.9, where 1 is the maximum; inactive = score below 0.9.

Assay: CCTE_Padilla_ZF_Score.Swim_bladder: CCTE's 144 Hour Post-fertilization zebrafish Assay Score for Swim Bladder Malformation, Padilla Lab (AID 2284408)
Procedure: CCTE_Padilla_ZF_Phenotype_Score is a whole embryo, multiplexed assay using zebrafish ova exposed for 144 hours post fertilization on a 96-well plate.CCTE_Padilla_ZF_Score.Swim_bladder is one of one assay component(s) measured or calculated from the CCTE_Padilla_ZF_Phenotype_Score assay. It is designed to make measurements of zebrafish development as detected with brightfield microscopy of developing zebrafish embryos.Data from the assay component CCTE_Padilla_ZF_Score.Swim_bladder was analyzed into 1 assay endpoints. This assay endpoint, CCTE_Padilla_ZF_Score.Swim_bladder, was analyzed in the positive analysis fitting direction relative to DMSO as the negative control and baseline of activity. Using a type of viability reporter, gain-of-signal activity can be used to understand changes in developmentals as they relate to the whole embryo. To generalize the intended target to other relatable targets, this assay endpoint is annotated to the zebrafish development intended target family, where the subfamily is swim bladder morphogenesis.
Zebrafish husbandry: Wild type adult zebrafish (Danio rerio; undefined outbred stock obtained from Aquatic Research Organisms, Hampton, NH, 03842) were housed in an AAALAC-approved animal facility at 28C with a 14:10 h light: dark cycle (lights on at 08:30 h). Adult fish (2-3 females per male; density = 15-20 adults per tank) were kept in one of several 9-liter (L) flow-through colony tanks (Aquaneering Inc., San Diego, CA). All adults in a colony tank were placed in a 2 L (static) breeding tank (Aquatic Habitats, Apopka, FL) one hour prior to light onset. Typically, adults from two to three colony tanks were mated on the same day. Two hours after light onset the adults were returned to the colony tank. All embryos were gathered from each breeder tank, pooled, and placed in a 28C water bath for 2 h, followed by two washes with 0.06% bleach (v/v) in 10% Hanks' Balanced Salt Solution (13.7 mM NaCl 0.54 mM KCl, 25 uM Na2HPO4, 130 uM CaCl2 100 um MgSO4 and 420 um NaHCO3,), hereafter referred to as Hanks' solution, for 5 min in order to remove any residual bacteria or fungi. Immediately following washing, the embryos were examined, and healthy embryos were separated from dead or unfertilized eggs and moved into fresh Hanks'. Chemical exposures: Zebrafish embryos were exposed in 96-well plates. Between 6- and 8-hours post fertilization (hpf), healthy embryos (with chorions) were transferred, one embryo per well, into 96 well (0.5 mL) microtiter plates (Cell Culture-Treated, Flat-Bottom Microplate 96 well [Corning Costar, Kennebunk, ME; Cat 09-761-145]) filled with 200 uL of Hanks' solution. A random number generator was used to assign the order in which the rows of embryos were plated in 96 well plates each week. After plating, the embryos were dosed with 0.8 uL of the chemical dosing solution then immediately sealed with AlumaSeal II (Excel Scientific Inc, Victorville, CA) to prevent volatilization of the chemicals, and then placed in a leakproof secondary container. These containers were placed in an incubator maintained on a 14:10 h light: dark cycle at 26C for rearing. On 5 dpf, live larvae were gently moved out of the plate with test chemicals and into a new 96 well mesh plate (Millipore Corp., Bedford, MA) with just the Hanks' solution. Once within the mesh well plate, the animals were rinsed with 400 uL of fresh Hanks' three times, and then the plates were covered with a non-adhesive material (Microseal A, BioRad, Hercules, CA), plate lid added, and then plate sides wrapped in Parafilm (PM992, Bermis Company, Neenah, WI), and returned to the incubator. […]

SMILES	outcome	AC50
O=C(O)C(F)(F)C(F)(F)C(=O)O	inactive	
CC(O)C(F)(F)C(F)(F)F (centres undefined)	inactive	
O=C(O)C(F)(OC(F)(F)C(F)(F)C(F)(F)F)C(F)(F)F (centres undefined)	inactive	
OCC(F)(F)OC(F)(F)C(F)(F)OC(F)(F)C(F)(F)OC(F)(F)CO	inactive	
FC(F)(F)C(F)(C(F)(F)F)C(F)(F)C(F)(F)CC1CO1 (centres undefined)	inactive	
O=C(O)C=CC(F)(C(F)(F)F)C(F)(F)F	inactive	
OCC(F)(F)OC(F)(F)C(F)(F)OC(F)(F)CO	inactive	
O=C(O)C(F)(F)OC(F)(F)C(F)(F)OC(F)(F)C(=O)O	inactive	
O=S(=O)(F)C(F)(F)C(F)(F)C(F)(F)C(F)(F)C(F)(F)C(F)(F)C(F)(F)C(F)(F)F	inactive	
C=CC(=O)OCC(F)(F)C(F)F	inactive	
OCC(F)(F)OC(F)(F)C(F)(F)OC(F)(F)C(F)(F)OC(F)(F)F		27.5 µM (active)
O=C(O)C(F)(F)OC(F)(F)C(F)(F)OC(F)(F)F	inactive	
NC(=O)C(F)(F)C(F)(F)F	inactive	
COC(=O)C(F)(F)C(F)(F)OC(F)(C(F)(F)F)C(F)(F)OC(F)=C(F)F (centres undefined)	inactive	
